Assay results as given in PubChem BioAssay (NCI).
About 83,000 compounds went through this panel and 20% of them were active in at least one assay; those are over-represented in the sample as a whole.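 Note: values are percent growth. 100 is the growth of untreated cells, values between 100 and 0 indicate rising inhibition; between -100 and 0 indicates cell death.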 Unmarked numbers belong to inactive results. Calls of active or inactive are those of the source. The calls were made as follows: active = growth percent below 10; inactive = the rest.

Assays:
Experiment in all cases: NCI-60 one-dose screen, 48 h (100 = growth as untreated, 0 = no growth, -100 = all killed)
Details in all cases: 10 µM unless noted
[1] = test system: NCI-H23 lung
[2] = test system: NCI-H226 lung
[3] = test system: NCI-H322M lung
[4] = test system: HOP-62 NSCLC
[5] = test system: NCI-H460 lung
[6] = test system: HOP-92 NSCLC
[7] = test system: NCI-H522 lung
[8] = test system: A549/ATCC NSCLC
[9] = test system: 786-0 renal
[10] = test system: COLO 205 colon

| Structure (SMILES) | growth [1] | growth [2] [%] | growth [3] | growth [4] | growth [5] | growth [6] | growth [7] | growth [8] [%] | growth [9] | growth [10] |
| --- | --- | --- | --- | --- | --- | --- | --- | --- | --- | --- |
| CCN1C(=O)N(CC)C2SC(N/N=C/c3ccccc3F)=NC21 (stereo not given) | 31.6% | 45.1 | 53.3% | 30.9% | 4.97% (active) | 8.68% (active) | -35.6% (active) | 27.3 | 30.6% | -47.6% (active) |
| Nc1cc(F)ccc1NC(=O)c1ccc(NC(=O)C/C=C/c2cccnc2)cn1 | 32% | 46.8 | 40.2% | 29.6% | 30% | 5.74% (active) | -4.98% (active) | 31.5 | 41.8% | 1.22% (active) |
| COc1ccc(-c2cc(-c3cccc4ccccc34)n3c(n2)nc2ccccc23)cc1 | 62.2% | 49.1 | 73.5% | 26% | 13.5% | 38.4% | 50.3% | 29 | 36.5% | 74% |
| C=CCn1c(SCC(=O)Nc2cccc(C(=O)/C=C/c3ccccc3)c2)nc2ccccc2c1=O | 77.2% | 78.1 | 91.5% | 113% | 91.8% | 76.1% | 86.2% | 82.6 | 100% | 120% |
| O=C(CSc1ccc(-c2nc3ccccc3[nH]2)cn1)N1CCN(c2ccccc2F)CC1 | 67.3% | 59.6 | 101% | 89.8% | 88.5% | 71.9% | 52.4% | 81.2 | 95.4% | 79.7% |
| O=C1c2c(c3c4cc(O)ccc4oc3c3[nH]c4ccccc4c23)C(=O)N1O | 2.57% (active) | 63.6 | 2.25% (active) | -25.6% (active) | -6.86% (active) | -8.01% (active) | -5.7% (active) | 43.5 | 2.62% (active) | 61.5% |
| Cn1cc(-c2nnc(N)nc2-c2cn(C)c3ccc(F)cc23)c2cc(F)ccc21 | 101% | 97.4 | 101% | 90.7% | 102% | 116% | 73.2% | 77.2 | 86.1% | 107% |
| CCOC(=O)c1nn(-c2ccccc2)c(=O)c2c(N)c(C#N)c(-c3cccs3)cc12 | 69.4% | 60 | 91.4% | 80.4% | 92.9% | 61.3% | 83.8% | 87.2 | 41.4% | 102% |
| COc1ccccc1N1CCN(C2=NN=C(c3cccc(Cl)c3)c3ccccc3C2)CC1 | 31.6% | 57.5 | 37% | 34.3% | 1.95% (active) | 46.8% | -27.1% (active) | 17.2 | 27% | -38.7% (active) |
| NC(=O)C(=Cc1ccc(Cl)cc1)C(N)=O | 74.5% | 65.3 | 79.6% | 95.9% | 89% | 34.8% | 46.5% | 74.5 | 70.7% | 81.3% |
| O=C1/C(=C/c2ccc([N+](=O)[O-])cc2)SC(=Nc2ccccc2)N1Nc1ccccc1 | 60.5% | 85.1 | 60.9% | 97.1% | 50.9% | 108% | 58.1% | 71.5 | 66.4% | 92.6% |
| C#C[C@]1(O)CC[C@H]2[C@@H]3CC=C4c5sc(Nc6cccc(C)n6)nc5CC[C@]4(C)[C@H]3CC[C@@]21C | 36.3% | 45 | 61.3% | 16.5% | 4.46% (active) | 1.75% (active) | 44.7% | 30.7 | -70.7% (active) | 68.3% |
| C=C(C)[C@@H]1CC[C@]2(C(=O)NCCCN(CCC#N)CCC#N)CC[C@]3(C)[C@H](CC[C@@H]4[C@@]5(C)CCC(=O)C(C)(C)[C@@H]5CC[C@]43C)[C@@H]12 | 93.6% | 94 | 103% | 97.9% | 101% | 102% | 91.6% | 97.3 | 101% | 109% |
| Oc1ccc(CSc2nnc(-c3cnccn3)o2)c2cccnc12 | 12.1% | 23.6 | 31.6% | 20.9% | 2.29% (active) | -9.09% (active) | 7.24% (active) | 20.9 | 24.5% | 85.4% |
| CC1CCN(S(=O)(=O)c2ncsc2-c2ccccc2)CC1 | 92.9% | 99.9 | 98.6% | 85.3% | 91.5% | 116% | 98.5% | 93.1 | 30.8% | 112% |
| O=c1[nH]c(CCl)nc2c1cnn2-c1ccccc1 | 101% | 110 | 101% | 125% | 101% | 101% | 103% | 98.6 | 77.9% | 114% |
| O=C(NCCCCCCNC(=O)c1c2c(nc3ccccc13)-c1cccnc1SC2)c1c2c(nc3ccccc13)-c1cccnc1SC2 | 63.1% | 82.6 | 71.9% | 43.9% | 75% | 50.8% | 95.7% | 70.6 | 76.5% | 28.8% |
| CCC(CC)N1C(=O)/C(=c2\sc3n(c2=O)C2C(NN=3)N(CC)C(=O)N2CC)c2ccccc21 (stereo not given) | 7.64% (active) | 53.6 | 61% | 29.6% | 4.83% (active) | 86.7% | 20.1% | 26 | 34.9% | -13.2% (active) |
| C#C[C@]1(O)CC[C@H]2[C@@H]3CC=C4c5sc(-c6ccccn6)nc5CC[C@]4(C)[C@H]3CC[C@@]21C | 81.2% | 94.4 | 90.6% | 77.5% | 75.9% | 110% | 91.6% | 85.7 | 24.5% | 90.9% |
| C[C@H]1[C@H](C)CC[C@]2(COC(=O)c3cccnc3)CC[C@]3(C)C(=CC[C@@H]4[C@@]5(C)CCCNC(C)(C)[C@@H]5CC[C@]43C)[C@H]12 | 70% | 78.1 | 88.3% | 99.8% | 65.1% | 67.5% | 82.9% | 78.6 | 70.7% | 43.9% |
| C=C1C(=O)O[C@@H]2C[C@@H](C)[C@H](OC)CC(=O)[C@](C)(OC(C)=O)C[C@H](OC(=O)/C(C)=C\C)[C@@H]12 | 70% | 96.4 | 95.1% | 89.5% | 101% | 85.1% | -67.8% (active) | 100 | 93% | -7.69% (active) |
| Nc1nc(-c2cccc([N+](=O)[O-])c2)c(N=Nc2ccccc2Cl)s1 | 60.8% | 70.4 | 86.3% | 56.1% | 41% | 31.8% | 60.1% | 51.8 | 52.6% | 93.1% |
| CCCCCc1ccc(S(=O)(=O)N(C(C)=O)c2cccc(-c3csc(N(CCN4CCN(C)CC4)C(C)=O)n3)c2)cc1 | 48.9% | 85.3 | 61.1% | 83.5% | -21.4% (active) | 34% | 69.8% | 39.5 | 6.89% (active) | -61% (active) |
| O=C1c2c(c3c4cccnc4[nH]c3c3ccc4ccccc4c23)C(=O)N1CCN1CCOCC1 | 45.3% | 71.5 | 84.5% | 47.6% | 10.6% | 80.7% | 60.5% | 55.4 | 77.9% | 66.8% |
| Clc1ccc(-c2csc(N/N=C/c3nc4ccccc4n3C3CC3)n2)cc1 | 98.5% | 91.5 | 98.5% | 106% | 105% | 105% | 93% | 95.5 | 109% | 104% |
